In the supplement of paper PMC8728848:
About 410 targets per protein were measured; listed, in parts, are those with the strongest signals and a random draw of the rest.

Legend:
Assay in all cases: glycan array binding signal (z-score within array); higher = stronger binding
Conditions in all cases: glycan notation: IUPAC condensed, linker removed
[1] = biological target: Neu5Ac(a2-3)Gal(b1-4)GlcNAc(b1-3)Gal(b1-4)[Fuc(a1-3)]GlcNAc
How it was run: (§1)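 From the Consortium for Functional Glycomics database, 3228 arrays were curated, keeping only those whose protein sequence was available. Binding is given as a within-array Z-score averaged across arrays sharing a protein sequence and across linkers. Negative Z-scores can be read as non-binding.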

[2] = biological target: Neu5Ac(a2-3)Gal(b1-4)[Fuc(a1-3)]GlcNAc(b1-3)GalNAc
How it was run: as §1

[3] = biological target: Neu5Ac(a2-6)Gal(b1-4)GlcNAc(b1-2)Man(a1-3)[Gal(b1-4)GlcNAc(b1-2)Man(a1-6)]Man(b1-4)GlcNAc(b1-4)GlcNAc
How it was run: as §1

[4] = biological target: Neu5Ac(a2-6)Gal(b1-4)GlcNAc(b1-2)Man(a1-6)[GlcNAc(b1-2)Man(a1-3)]Man(b1-4)GlcNAc(b1-4)GlcNAc
How it was run: as §1

[5] = biological target: Neu5Ac(a2-6)GlcNAc(b1-4)GlcNAc
How it was run: as §1

[6] = biological target: Neu5Ac9Ac(a2-6)Gal(b1-4)GlcNAc
How it was run: as §1

[7] = biological target: Fuc(a1-2)Gal(b1-3)GalNAc
How it was run: as §1

[8] = biological target: Fuc(a1-2)Gal(b1-3)GlcNAc(b1-3)[Fuc(a1-2)Gal(b1-3)GlcNAc(b1-6)]GalNAc
How it was run: as §1

[9] = biological target: Fuc(a1-2)[Gal(a1-3)]Gal(b1-3)GlcNAc(b1-6)GalNAc
How it was run: as §1

[10] = biological target: Fuc(a1-2)[Gal(a1-3)]Gal(b1-4)[Fuc(a1-3)]GlcNAc(b1-3)GalNAc
How it was run: as §1

[11] = biological target: Fuc(a1-3)[Gal(b1-4)]GlcNAc
How it was run: as §1

[12] = biological target: Fuc(a1-3)[Gal(b1-4)]GlcNAc(b1-6)GalNAc
How it was run: as §1

[13] = biological target: Fuc(a1-3)[Gal(b1-4)]GlcNAc(b1-6)[Gal(b1-3)GlcNAc(b1-3)]Gal(b1-4)Glc
How it was run: as §1

[14] = biological target: Fuc(a1-3)[Gal3S(b1-4)]GlcNAc6S
How it was run: as §1

[15] = biological target: Gal(a1-3)Gal(b1-4)Glc
How it was run: as §1

[16] = biological target: Gal(b1-3)GalNAc(b1-3)Gal(a1-4)Gal(b1-4)Glc
How it was run: as §1

[17] = biological target: Gal(b1-3)[GlcNAc(b1-6)]GalNAc
How it was run: as §1

[18] = biological target: Gal(b1-4)GlcNAc(b1-2)Man(a1-3)[GlcNAc(b1-4)][Gal(b1-4)GlcNAc(b1-2)Man(a1-6)]Man(b1-4)GlcNAc(b1-4)GlcNAc
How it was run: as §1

[19] = biological target: Gal(b1-4)GlcNAc(b1-2)[Gal(b1-4)GlcNAc(b1-6)]Man(a1-6)[Gal(b1-4)GlcNAc(b1-2)Man(a1-3)]Man(b1-4)GlcNAc(b1-4)GlcNAc
How it was run: as §1

[20] = biological target: Gal(b1-4)GlcNAc(b1-2)[Gal(b1-4)GlcNAc(b1-6)]Man(a1-6)[GlcNAc(b1-4)][Gal(b1-4)GlcNAc(b1-2)[Gal(b1-4)GlcNAc(b1-4)]Man(a1-3)]Man(b1-4)GlcNAc(b1-4)[Fuc(a1-6)]GlcNAc
How it was run: as §1

[21] = biological target: Gal(b1-4)GlcNAc(b1-3)Gal(b1-4)GlcNAc(b1-2)Man(a1-3)[Gal(b1-4)GlcNAc(b1-3)Gal(b1-4)GlcNAc(b1-2)Man(a1-6)]Man(b1-4)GlcNAc(b1-4)[Fuc(a1-6)]GlcNAc
How it was run: as §1

[22] = biological target: Gal(b1-4)GlcNAc(b1-3)Gal(b1-4)GlcNAc(b1-2)[Gal(b1-4)GlcNAc(b1-3)Gal(b1-4)GlcNAc(b1-6)]Man(a1-6)[Gal(b1-4)GlcNAc(b1-3)Gal(b1-4)GlcNAc(b1-2)Man(a1-3)]Man(b1-4)GlcNAc(b1-4)[Fuc(a1-6)]GlcNAc
How it was run: as §1

[23] = biological target: Gal(b1-4)GlcNAc(b1-3)Gal(b1-4)GlcNAc(b1-3)Gal(b1-4)GlcNAc(b1-2)Man(a1-3)[Gal(b1-4)GlcNAc(b1-3)Gal(b1-4)GlcNAc(b1-3)Gal(b1-4)GlcNAc(b1-2)Man(a1-6)]Man(b1-4)GlcNAc(b1-4)GlcNAc
How it was run: as §1

[24] = biological target: Gal(b1-4)GlcNAc(b1-3)Gal(b1-4)GlcNAc(b1-3)Gal(b1-4)GlcNAc(b1-2)[Gal(b1-4)GlcNAc(b1-3)Gal(b1-4)GlcNAc(b1-3)Gal(b1-4)GlcNAc(b1-6)]Man(a1-6)[Gal(b1-4)GlcNAc(b1-3)Gal(b1-4)GlcNAc(b1-3)Gal(b1-4)GlcNAc(b1-2)Man(a1-3)]Man(b1-4)GlcNAc(b1-4)[Fuc(a1-6)]GlcNAc
How it was run: as §1

[25] = biological target: Gal(b1-4)GlcNAc(b1-3)Gal(b1-4)GlcNAc(b1-3)Gal(b1-4)GlcNAc(b1-3)Gal(b1-4)GlcNAc(b1-2)Man(a1-3)[Gal(b1-4)GlcNAc(b1-3)Gal(b1-4)GlcNAc(b1-3)Gal(b1-4)GlcNAc(b1-3)Gal(b1-4)GlcNAc(b1-2)Man(a1-6)]Man(b1-4)GlcNAc(b1-4)[Fuc(a1-6)]GlcNAc
How it was run: as §1

[26] = biological target: Gal3S6S(b1-4)GlcNAc6S
How it was run: as §1

[27] = biological target: GalNAc(a1-3)GalNAc(b1-3)Gal(a1-4)Gal(b1-4)GlcNAc
How it was run: as §1

[28] = biological target: GalNAc(b1-4)Gal(b1-4)Glc
How it was run: as §1

[29] = biological target: GalNAc(b1-6)GalNAc
How it was run: as §1

[30] = biological target: GlcNAc(a1-4)Gal(b1-4)GlcNAc(b1-3)Gal(b1-4)GlcNAc
How it was run: as §1

[31] = biological target: GlcNAc(a1-4)Gal(b1-4)GlcNAc(b1-3)Gal(b1-4)[Fuc(a1-3)]GlcNAc(b1-3)Gal(b1-4)[Fuc(a1-3)]GlcNAc
How it was run: as §1

[32] = biological target: GlcNAc(b1-3)Gal(b1-4)GlcNAc(b1-2)Man(a1-3)[GlcNAc(b1-3)Gal(b1-4)GlcNAc(b1-2)Man(a1-6)]Man(b1-4)GlcNAc(b1-4)GlcNAc
How it was run: as §1

[33] = biological target: GlcNAc(b1-3)Gal(b1-4)GlcNAc(b1-3)Gal(b1-4)GlcNAc(b1-2)Man(a1-3)[GlcNAc(b1-3)Gal(b1-4)GlcNAc(b1-3)Gal(b1-4)GlcNAc(b1-2)Man(a1-6)]Man(b1-4)GlcNAc(b1-4)GlcNAc
How it was run: as §1

[34] = biological target: GlcNAc(b1-3)Gal(b1-4)GlcNAc(b1-3)Gal(b1-4)GlcNAc(b1-2)[GlcNAc(b1-3)Gal(b1-4)GlcNAc(b1-3)Gal(b1-4)GlcNAc(b1-6)]Man(a1-6)[GlcNAc(b1-3)Gal(b1-4)GlcNAc(b1-3)Gal(b1-4)GlcNAc(b1-2)Man(a1-3)]Man(b1-4)GlcNAc(b1-4)[Fuc(a1-6)]GlcNAc
How it was run: as §1

[35] = biological target: GlcNAc(b1-3)Gal(b1-4)GlcNAc(b1-3)Gal(b1-4)GlcNAc(b1-3)Gal(b1-4)GlcNAc(b1-2)Man(a1-3)[GlcNAc(b1-3)Gal(b1-4)GlcNAc(b1-3)Gal(b1-4)GlcNAc(b1-3)Gal(b1-4)GlcNAc(b1-2)Man(a1-6)]Man(b1-4)GlcNAc(b1-4)GlcNAc
How it was run: as §1

[36] = biological target: GlcNAc(b1-3)Gal(b1-4)GlcNAc(b1-3)Gal(b1-4)GlcNAc(b1-3)Gal(b1-4)GlcNAc(b1-2)Man(a1-3)[GlcNAc(b1-3)Gal(b1-4)GlcNAc(b1-3)Gal(b1-4)GlcNAc(b1-3)Gal(b1-4)GlcNAc(b1-2)Man(a1-6)]Man(b1-4)GlcNAc(b1-4)[Fuc(a1-6)]GlcNAc
How it was run: as §1

Binder	glycan array binding signal (z-score) [1]	glycan array binding signal (z-score) [2]	glycan array binding signal (z-score) [3]	glycan array binding signal (z-score) [4]	glycan array binding signal (z-score) [5]	glycan array binding signal (z-score) [6]	glycan array binding signal (z-score) [7]	glycan array binding signal (z-score) [8]	glycan array binding signal (z-score) [9]	glycan array binding signal (z-score) [10]	glycan array binding signal (z-score) [11]	glycan array binding signal (z-score) [12]	glycan array binding signal (z-score) [13]	glycan array binding signal (z-score) [14]	glycan array binding signal (z-score) [15]	glycan array binding signal (z-score) [16]	glycan array binding signal (z-score) [17]	glycan array binding signal (z-score) [18]	glycan array binding signal (z-score) [19]	glycan array binding signal (z-score) [20]	glycan array binding signal (z-score) [21]	glycan array binding signal (z-score) [22]	glycan array binding signal (z-score) [23]	glycan array binding signal (z-score) [24]	glycan array binding signal (z-score) [25]	glycan array binding signal (z-score) [26]	glycan array binding signal (z-score) [27]	glycan array binding signal (z-score) [28]	glycan array binding signal (z-score) [29]	glycan array binding signal (z-score) [30]	glycan array binding signal (z-score) [31]	glycan array binding signal (z-score) [32]	glycan array binding signal (z-score) [33]	glycan array binding signal (z-score) [34]	glycan array binding signal (z-score) [35]	glycan array binding signal (z-score) [36]
SBD (Rhizopus oryzae), P07683 (protein) ASIPSSASVQLDSYNYDGSTFSGKIYVKNIAYSKKVTVVYADGSDNWNNNGNIIAASFSGPISGSNYEYWTFSASVKGIKEFYIKYEVSGKTYYDNNNSANYQVS	-0.067	3.37	-0.457	0.349	0.158	-0.195	–	–	–	–	–	–	–	–	–	–	–	–	–	–	–	–	–	–	–	–	–	–	–	–	–	–	–	–	–	–
BIp1-His (Cryptococcus neoformans) (protein) MFTKIFVALFAATAVLSAPVESAEKRITHTGRATFYSPSVGIGACGWQNTDEELVVALNAPQYALNADHNCGQSVRITNEQNGNQEIAKVVDLCPGCNDGDLDMSPALFGALNNNDFDQGVFPISWNFLPRDDTSSSN	–	–	–	–	–	–	-0.387	-0.401	-0.487	0.249	0.066	-0.576	-0.013	-0.121	-0.171	0.446	0.127	-0.105	0.266	-0.02	2.12	0.623	1.97	3.26	2.08	1.12	-0.181	0.482	-0.887	-0.297	2.19	-0.301	1.87	2.23	2.51	3.44
